Reference: PubChem BioAssay (EPA / NIEHS)
Values joined by “and” are separate entries in the source; they are usually repeats but may differ in a detail not shown here. Identical values can stand only once. More than one record can exist for a structure, and the calls need not agree. Active and inactive are the calls of the source. How the source made its calls: active means hit-call score of the fitted dose curve at least 0.9, where 1 is the maximum; inactive means score below 0.9.

What was measured:
[1] = ATG_GRE_CIS: Attagene CIS-FACTORIAL HepG2 Assay for human Glucocorticoid Response Elements (GRE) (AID 2282947); conditions: HepG2 GRE cis-reporter, Attagene multiplex mRNA; actives raise or lower the signal
How it was run: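 Assay uses human hepatoma HepG2 cells transfected with cis-promoter reporter units, exposed 24 h. mRNA from reporters detected by RT-PCR plus capillary electrophoresis; DMSO serves as negative control and baseline.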

[2] = ATG_ISRE_CIS: Attagene CIS-FACTORIAL HepG2 Assay for human Interferon Regulatory Factor 1 (IRF1) binding to an Interferon-Stimulated Response Element (ISRE) (AID 2282948); conditions: HepG2 ISRE cis-reporter (Attagene), mRNA transcription readout; actives raise or lower the signal
How it was run: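 Cell-based cis-reporter assay; HepG2; 24 h exposure; reporter mRNA by RT-PCR plus capillary electrophoresis fluorescence; activity in either direction scored relative to DMSO.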

[3] = ATG_M_32_CIS: Attagene CIS-FACTORIAL HepG2 Assay for M32 Transcription Factor (Internal Marker) (AID 2282949); conditions: HepG2 Attagene cis-factorial M32 reporter, mRNA; actives raise or lower the signal;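 further: background control marker of the multiplexed CIS panel rather than a real target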
How it was run: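 Internal background marker read-out: RT-PCR/capillary electrophoresis fluorescence of reporter transcripts from transiently transfected HepG2 cells after 24 h chemical exposure. Activity fitted bidirectionally relative to DMSO negative control.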

[4] = ATG_M_06_CIS: Attagene CIS-FACTORIAL HepG2 Assay for M06 Transcription Factor (Internal Marker) (AID 2282950); conditions: HepG2 Attagene CIS-FACTORIAL M06 internal marker reporter; actives raise or lower the signal
How it was run: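 HepG2 cells transiently transfected with cis-regulated multiple reporter transcription units were exposed to chemical for 24 h; reporter mRNA was quantified by RT-PCR, 6-FAM primer labelling, HpaI digestion and capillary electrophoresis, fitted bidirectionally against DMSO.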

[5] = molecular target: Hypoxia-inducible factor 1-alpha (Homo sapiens) (UniProt Q16665); experiment: ATG_HIF1a_CIS: Attagene CIS-FACTORIAL HepG2 Assay for human Hypoxia Inducible Factor 1 (HIF1A) (AID 2282951); conditions: HepG2 Attagene cis-factorial HIF1a reporter transcription; actives raise or lower the signal
Hypoxia-inducible factor 1-alpha (Homo sapiens), sequence (Q16665 whole entry, looked up): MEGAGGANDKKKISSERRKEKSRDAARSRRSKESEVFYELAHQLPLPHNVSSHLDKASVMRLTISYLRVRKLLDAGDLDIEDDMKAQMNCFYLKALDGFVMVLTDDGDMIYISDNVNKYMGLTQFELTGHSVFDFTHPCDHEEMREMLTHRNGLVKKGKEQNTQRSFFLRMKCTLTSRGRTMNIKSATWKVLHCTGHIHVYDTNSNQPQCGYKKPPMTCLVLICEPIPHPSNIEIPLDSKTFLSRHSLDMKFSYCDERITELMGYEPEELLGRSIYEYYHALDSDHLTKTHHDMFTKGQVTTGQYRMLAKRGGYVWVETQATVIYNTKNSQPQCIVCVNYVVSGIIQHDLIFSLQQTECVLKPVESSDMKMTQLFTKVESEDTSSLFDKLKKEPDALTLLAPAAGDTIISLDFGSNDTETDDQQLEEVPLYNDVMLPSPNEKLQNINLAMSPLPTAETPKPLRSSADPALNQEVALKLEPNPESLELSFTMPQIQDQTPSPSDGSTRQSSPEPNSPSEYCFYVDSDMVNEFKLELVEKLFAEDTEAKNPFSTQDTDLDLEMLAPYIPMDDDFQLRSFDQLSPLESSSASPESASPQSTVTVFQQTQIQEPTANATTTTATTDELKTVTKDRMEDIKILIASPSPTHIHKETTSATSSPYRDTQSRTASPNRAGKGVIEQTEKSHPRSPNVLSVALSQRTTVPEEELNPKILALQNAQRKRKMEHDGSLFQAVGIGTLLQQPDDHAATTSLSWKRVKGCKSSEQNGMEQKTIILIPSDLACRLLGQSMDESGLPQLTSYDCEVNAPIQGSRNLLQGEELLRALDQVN
How it was run: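 HepG2, transient cis-reporter library, 24 h dosing. RNA → RT (oligo dT) → PCR → 6-FAM primer extension → HpaI → CE. Bidirectional curve fit vs DMSO.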

[6] = molecular target: Hepatocyte nuclear factor 6 (Homo sapiens) (UniProt Q9UBC0); experiment: ATG_HNF6_CIS: Attagene CIS-FACTORIAL HepG2 Assay for human Hepatocyte Nuclear Factor 6 (HNF6) (AID 2282952); conditions: HepG2 Attagene cis-factorial HNF6 reporter transcription; actives raise or lower the signal
Hepatocyte nuclear factor 6 (Homo sapiens), sequence (Q9UBC0 whole entry, looked up): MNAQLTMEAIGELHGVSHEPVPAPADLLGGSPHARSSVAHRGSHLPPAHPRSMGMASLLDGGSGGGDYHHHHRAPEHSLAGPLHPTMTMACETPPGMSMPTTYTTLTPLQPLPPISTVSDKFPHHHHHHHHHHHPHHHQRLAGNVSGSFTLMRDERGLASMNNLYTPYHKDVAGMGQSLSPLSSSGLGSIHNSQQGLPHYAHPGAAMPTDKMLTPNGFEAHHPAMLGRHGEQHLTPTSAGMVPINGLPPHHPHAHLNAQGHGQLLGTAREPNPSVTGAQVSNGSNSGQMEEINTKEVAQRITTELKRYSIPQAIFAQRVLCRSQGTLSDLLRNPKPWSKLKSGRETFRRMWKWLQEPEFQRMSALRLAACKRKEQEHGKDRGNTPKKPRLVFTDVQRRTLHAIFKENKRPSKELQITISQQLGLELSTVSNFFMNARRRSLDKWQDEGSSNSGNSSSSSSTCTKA
How it was run: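 HepG2 cells transiently transfected with cis-element-driven multiple reporter transcription units, dosed 24 h; reporter mRNA quantified by RT-PCR, FAM primer extension, HpaI digestion and capillary electrophoresis; bidirectional fit versus DMSO baseline.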

[7] = molecular target: Heat shock factor protein 1 (Homo sapiens) (UniProt Q00613); experiment: ATG_HSE_CIS: Attagene CIS-FACTORIAL HepG2 Assay for human Heat Shock Transcription Factor 1 (HSE) (AID 2282953); conditions: HepG2 HSE cis-reporter, Attagene RNA transcription; actives raise or lower the signal
Heat shock factor protein 1 (Homo sapiens), sequence (Q00613 whole entry, looked up): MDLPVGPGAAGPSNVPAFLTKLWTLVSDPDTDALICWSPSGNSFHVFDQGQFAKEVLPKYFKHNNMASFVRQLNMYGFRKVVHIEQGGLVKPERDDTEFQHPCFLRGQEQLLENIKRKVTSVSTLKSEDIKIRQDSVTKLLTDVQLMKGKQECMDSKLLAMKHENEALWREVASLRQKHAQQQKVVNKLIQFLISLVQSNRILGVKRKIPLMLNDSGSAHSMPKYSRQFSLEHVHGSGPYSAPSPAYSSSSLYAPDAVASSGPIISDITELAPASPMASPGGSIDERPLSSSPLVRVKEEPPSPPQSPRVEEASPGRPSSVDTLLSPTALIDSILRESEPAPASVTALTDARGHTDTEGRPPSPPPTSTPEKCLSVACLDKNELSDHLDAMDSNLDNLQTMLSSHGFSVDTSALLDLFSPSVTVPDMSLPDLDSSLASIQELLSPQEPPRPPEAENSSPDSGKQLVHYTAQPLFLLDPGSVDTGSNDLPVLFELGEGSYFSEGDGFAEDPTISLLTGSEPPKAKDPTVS
How it was run: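 HepG2 cells transiently transfected with multiple reporter transcription units under cis-regulatory promoter control, measuring endogenous transcription factor activity. After 24 h chemical exposure, reporter mRNA quantified by RT-PCR, fluorescent labelling, HpaI digestion and capillary electrophoresis; bidirectional fit versus DMSO.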

[8] = ATG_MRE_CIS: Attagene CIS-FACTORIAL HepG2 Assay for human Metal Responsive Element (MRE) (AID 2282954); conditions: HepG2 MRE cis-reporter transcription, Attagene multiplex; actives raise or lower the signal
How it was run: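 After a 24 h chemical exposure, transiently transfected HepG2 cells yield RNA whose reporter sequences are amplified, FAM-labelled and sized by capillary electrophoresis. Curves are fitted bidirectionally relative to DMSO.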

[9] = ATG_PBREM_CIS: Attagene CIS-FACTORIAL HepG2 Assay for human Phenobarbital-responsive Enhancer Module (PBREM) (AID 2282955); conditions: HepG2 PBREM cis-reporter, Attagene multiplexed transcription; actives raise or lower the signal
How it was run: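 HepG2, transient MRTU transfection, 24 h dosing; RNA → oligo(dT) RT → PCR → 6-FAM extension → HpaI → CE. Bidirectional fit vs DMSO.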

[10] = molecular target: Paired box protein Pax-6 (Homo sapiens) (UniProt P26367); experiment: ATG_Pax6_CIS: Attagene CIS-FACTORIAL HepG2 Assay for human Paired Box 6 (PAX6) (AID 2282956); conditions: HepG2 CIS-FACTORIAL PAX6 reporter transcription, RNA readout; actives raise or lower the signal
Paired box protein Pax-6 (Homo sapiens), sequence (P26367 whole entry, looked up): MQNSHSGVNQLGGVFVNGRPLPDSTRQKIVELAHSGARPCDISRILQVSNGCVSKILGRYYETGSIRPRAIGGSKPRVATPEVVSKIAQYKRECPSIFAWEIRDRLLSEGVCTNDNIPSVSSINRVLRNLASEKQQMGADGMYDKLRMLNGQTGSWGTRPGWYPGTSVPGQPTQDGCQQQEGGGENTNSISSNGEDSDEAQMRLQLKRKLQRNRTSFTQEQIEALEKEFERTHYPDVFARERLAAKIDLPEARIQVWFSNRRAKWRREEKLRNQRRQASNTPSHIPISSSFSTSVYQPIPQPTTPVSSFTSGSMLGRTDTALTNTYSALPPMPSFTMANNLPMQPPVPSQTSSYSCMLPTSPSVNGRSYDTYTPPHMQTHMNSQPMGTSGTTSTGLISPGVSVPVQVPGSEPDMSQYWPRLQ
How it was run: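 Multiplexed cis-reporter HepG2 system; 24 h treatment; reporter mRNA read by RT-PCR/CE fluorescence; bidirectional fit vs DMSO.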

[11] = ATG_PXRE_CIS: Attagene CIS-FACTORIAL HepG2 Assay for human Pregnane X Receptor Element (PXRE) (AID 2282957); conditions: HepG2 Attagene CIS-FACTORIAL PXRE reporter, mRNA; actives raise or lower the signal
How it was run: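 HepG2 cells transiently transfected with cis-regulated multiple reporter transcription units; endogenous factor activity measured as reporter mRNA 24 h after dosing. RT-PCR, fluorescent primer extension, HpaI digestion, capillary electrophoresis; bidirectional fit versus DMSO baseline.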

[12] = ATG_PPRE_CIS: Attagene CIS-FACTORIAL HepG2 Assay for human Peroxisome Proliferator-activated Response Element (PPRE) (AID 2282958); conditions: HepG2 PPRE cis-element reporter, Attagene transcription factor profiling; actives raise or lower the signal
How it was run: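 Transcript-level reporter induction in transfected HepG2 cells after 24 h chemical exposure, quantified by fluorescence from RT-PCR products separated by capillary electrophoresis.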

[13] = ATG_RORE_CIS: Attagene CIS-FACTORIAL HepG2 Assay for human RAR-related Orphan Receptor Element (RORE) (AID 2282959); conditions: HepG2 Attagene cis-factorial RORE reporter, mRNA; actives raise or lower the signal
How it was run: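 Multiplexed reporter assay measuring mRNA induction from a cis promoter element in transiently transfected HepG2 cells after 24 h treatment. Detection via RT-PCR and capillary electrophoresis fluorescence; DMSO serves as baseline.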

[14] = ATG_Sox_CIS: Attagene CIS-FACTORIAL HepG2 Assay for human SRY-box transcription factor (SOX) (AID 2282960); conditions: HepG2 Attagene cis-factorial SOX reporter, mRNA; actives raise or lower the signal
How it was run: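 Cells were transfected with reporter constructs under cis-regulatory promoters, then exposed to chemicals for 24 h. Reporter transcripts were quantified by fluorescence after RT-PCR and capillary electrophoresis; activity was fitted in both directions against DMSO.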

[15] = molecular target: Transcription factor Sp1 (Homo sapiens) (UniProt P08047); experiment: ATG_Sp1_CIS: Attagene CIS-FACTORIAL HepG2 Assay for human Specificity Protein 1 (Sp1) (AID 2282961); conditions: HepG2 Sp1 cis-reporter transcription, actives raise or lower the signal
Transcription factor Sp1 (Homo sapiens), sequence (P08047 whole entry, looked up): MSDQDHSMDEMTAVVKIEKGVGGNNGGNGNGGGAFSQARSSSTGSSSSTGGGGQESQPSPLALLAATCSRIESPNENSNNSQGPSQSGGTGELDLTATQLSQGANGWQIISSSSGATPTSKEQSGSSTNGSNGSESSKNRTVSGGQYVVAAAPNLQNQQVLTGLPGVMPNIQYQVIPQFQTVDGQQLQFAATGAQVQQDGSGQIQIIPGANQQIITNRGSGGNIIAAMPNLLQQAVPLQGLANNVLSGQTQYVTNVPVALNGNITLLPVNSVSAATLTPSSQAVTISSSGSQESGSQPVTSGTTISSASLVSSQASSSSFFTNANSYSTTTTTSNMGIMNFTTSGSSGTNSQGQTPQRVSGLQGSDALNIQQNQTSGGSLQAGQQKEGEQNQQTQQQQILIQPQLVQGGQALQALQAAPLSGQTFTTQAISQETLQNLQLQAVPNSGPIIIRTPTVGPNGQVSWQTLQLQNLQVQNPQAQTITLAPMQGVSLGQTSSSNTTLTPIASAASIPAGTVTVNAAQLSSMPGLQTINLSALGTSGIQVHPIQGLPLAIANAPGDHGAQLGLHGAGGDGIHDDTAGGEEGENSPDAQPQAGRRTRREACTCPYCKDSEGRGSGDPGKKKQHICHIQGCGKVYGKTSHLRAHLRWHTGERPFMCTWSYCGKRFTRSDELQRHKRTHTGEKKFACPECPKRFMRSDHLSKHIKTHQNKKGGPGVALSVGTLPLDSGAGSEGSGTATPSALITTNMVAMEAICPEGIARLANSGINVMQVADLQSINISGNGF
How it was run: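 Measures mRNA induction of an Sp1-linked reporter in HepG2 cells 24 h post-dosing. Multiplexed reporters read by RT-PCR and capillary electrophoresis; DMSO serves as negative control and baseline.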

[16] = ATG_SREBP_CIS: Attagene CIS-FACTORIAL HepG2 Assay for human Sterol Regulatory Element Binding (SREBP) (AID 2282962); conditions: HepG2 Attagene cis-factorial SREBP reporter, mRNA; actives raise or lower the signal
How it was run: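 mRNA induction of transfected cis-promoter reporters in HepG2 cells, 24 h post-dose. Detection: RT-PCR with 6-FAM-labelled products, HpaI digest, capillary electrophoresis. DMSO served as negative control and baseline.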

[17] = molecular target: Signal transducer and activator of transcription 3 (Homo sapiens) (UniProt P40763); experiment: ATG_STAT3_CIS: Attagene CIS-FACTORIAL HepG2 Assay for human Signal Transducer and Activator of Transcription 3 (STAT3) (AID 2282963); conditions: HepG2, Attagene cis-factorial STAT3 reporter transcription; actives raise or lower the signal
Signal transducer and activator of transcription 3 (Homo sapiens), sequence (P40763 whole entry, looked up): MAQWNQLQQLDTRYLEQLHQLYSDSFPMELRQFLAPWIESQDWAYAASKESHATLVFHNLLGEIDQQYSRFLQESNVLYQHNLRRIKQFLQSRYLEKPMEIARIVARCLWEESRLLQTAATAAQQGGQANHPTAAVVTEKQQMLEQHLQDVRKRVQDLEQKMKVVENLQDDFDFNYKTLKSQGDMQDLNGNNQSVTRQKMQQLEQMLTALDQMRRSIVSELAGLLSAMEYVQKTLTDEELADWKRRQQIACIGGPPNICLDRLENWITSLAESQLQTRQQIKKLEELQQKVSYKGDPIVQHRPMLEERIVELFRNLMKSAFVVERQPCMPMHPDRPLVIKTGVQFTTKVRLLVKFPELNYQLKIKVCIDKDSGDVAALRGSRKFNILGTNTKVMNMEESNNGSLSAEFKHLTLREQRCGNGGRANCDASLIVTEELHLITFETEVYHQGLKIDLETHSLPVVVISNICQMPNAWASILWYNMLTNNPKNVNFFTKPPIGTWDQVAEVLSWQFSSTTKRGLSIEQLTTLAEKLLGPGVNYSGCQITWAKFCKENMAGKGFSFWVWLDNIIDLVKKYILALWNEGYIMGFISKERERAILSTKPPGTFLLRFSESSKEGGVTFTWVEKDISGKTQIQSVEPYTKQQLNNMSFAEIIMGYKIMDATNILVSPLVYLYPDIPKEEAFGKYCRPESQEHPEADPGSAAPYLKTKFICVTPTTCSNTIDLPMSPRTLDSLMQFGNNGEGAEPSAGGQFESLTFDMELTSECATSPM
How it was run: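 After a 24 h compound incubation, total RNA from MRTU-transfected HepG2 cells was converted to cDNA and reporter sequences PCR-amplified, labelled and profiled by capillary electrophoresis. Gain and loss of signal were referenced to DMSO.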

[18] = ATG_TA_CIS: Attagene CIS-FACTORIAL HepG2 Assay for human TA Basal Promoter (AID 2282964); conditions: HepG2 Attagene CIS-factorial TA basal promoter reporter; actives raise or lower the signal
How it was run: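 HepG2 cells transiently transfected with multiplexed cis-promoter reporter units, dosed 24 h. Reporter mRNA measured by RT-PCR, 6-FAM labelling, HpaI digestion and capillary electrophoresis; bidirectional fit versus DMSO baseline, serving as background control.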

[19] = ATG_TCF_b_cat_CIS: Attagene CIS-FACTORIAL HepG2 Assay for human T-Cell-Factor with beta-catenin (TCF/b-cat) (AID 2282965); conditions: HepG2 TCF/beta-catenin cis-reporter transcription, actives raise or lower the signal
How it was run: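 Measured: reporter mRNA in HepG2 transiently transfected with cis-promoter reporter units, 24 h after chemical addition. Fitting was bidirectional, DMSO as negative control.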

[20] = ATG_TAL_CIS: Attagene CIS-FACTORIAL HepG2 Assay for human TAL Basal Promoter (AID 2282966); conditions: HepG2 Attagene cis-factorial TAL promoter reporter; actives raise or lower the signal;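 further: background control endpoint measuring basal TAL promoter reporter mRNA not a specific factor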
How it was run: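 HepG2 cells were transiently transfected with promoter-driven multiplexed reporter units and dosed for 24 h. Reporter mRNA was measured by RT-PCR with capillary electrophoresis fluorescence; bidirectional fits used DMSO as baseline, serving as a background control.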

O=C(NCO)NCO
outcome [1]: inactive
outcome [2]: inactive
outcome [3]: inactive
outcome [4]: inactive
outcome [5]: inactive
outcome [6]: inactive
outcome [7]: inactive
outcome [8]: inactive
outcome [9]: inactive
outcome [10]: inactive
AC50 [11]: 27.2 µM (active)
outcome [12]: inactive
outcome [13]: inactive
outcome [14]: inactive
outcome [15]: inactive
outcome [16]: inactive
outcome [17]: inactive
outcome [18]: inactive
outcome [19]: inactive
outcome [20]: inactive

O=C1CCCN1
outcome [1]: inactive
outcome [2]: inactive
outcome [3]: inactive
outcome [4]: inactive
outcome [5]: inactive
outcome [6]: inactive
outcome [7]: inactive
outcome [8]: inactive
outcome [9]: inactive
outcome [10]: inactive
outcome [11]: inactive
outcome [12]: inactive
outcome [13]: inactive
outcome [14]: inactive
outcome [15]: inactive
outcome [16]: inactive
outcome [17]: inactive
outcome [18]: inactive
outcome [19]: inactive
outcome [20]: inactive

CCC(=O)C(CC(C)N(C)C)(c1ccccc1)c1ccccc1 (configuration not stated)
outcome [1]: inactive
outcome [2]: inactive
outcome [3]: inactive
outcome [4]: inactive
outcome [5]: inactive
outcome [6]: inactive
outcome [7]: inactive
outcome [8]: inactive
outcome [9]: inactive
outcome [10]: inactive
AC50 [11]: 18.6 µM (active)
outcome [12]: inactive
outcome [13]: inactive
outcome [14]: inactive
outcome [15]: inactive
AC50 [16]: 14.2 µM (active)
outcome [17]: inactive
outcome [18]: inactive
outcome [19]: inactive
outcome [20]: inactive

CC(C)(C)CC(C)(C)c1ccc(O)cc1
outcome [1]: inactive
AC50 [2]: 8.06 µM (active)
outcome [2]: inactive
outcome [3]: inactive
outcome [4]: inactive
AC50 [5]: 0.932 nM (active) and 20.1 µM (active)
outcome [5]: inactive
outcome [6]: inactive
outcome [7]: inactive
outcome [8]: inactive
outcome [10]: inactive
AC50 [11]: 3.34 µM (active) [middle of 4 runs]
outcome [13]: inactive
outcome [14]: inactive
outcome [15]: inactive
AC50 [16]: 14.1 µM (active)
outcome [16]: inactive
outcome [17]: inactive
outcome [18]: inactive
AC50 [19]: 18.2 µM (active)
outcome [19]: inactive
outcome [20]: inactive

OCC(O)CCl (configuration not stated)
outcome [1]: inactive
outcome [2]: inactive
outcome [3]: inactive
outcome [4]: inactive
outcome [5]: inactive
outcome [6]: inactive
outcome [7]: inactive
outcome [8]: inactive
outcome [9]: inactive
outcome [10]: inactive
outcome [11]: inactive
outcome [12]: inactive
outcome [13]: inactive
outcome [14]: inactive
outcome [15]: inactive
outcome [16]: inactive
outcome [17]: inactive
outcome [18]: inactive
outcome [19]: inactive
outcome [20]: inactive

CC(=O)c1cc(C(C)(C)C)cc2c1CCC2(C)C
AC50 [1]: 73.9 µM (active)
outcome [2]: inactive
outcome [3]: inactive
outcome [4]: inactive
outcome [5]: inactive
outcome [6]: inactive
AC50 [7]: 64.4 µM (active)
AC50 [8]: 70.4 µM (active)
outcome [9]: inactive
AC50 [10]: 26.9 µM (active)
AC50 [11]: 5.72 µM (active)
AC50 [12]: 29.4 µM (active)
outcome [13]: inactive
outcome [14]: inactive
AC50 [15]: 69.3 µM (active)
AC50 [16]: 54.4 µM (active)
outcome [17]: inactive
outcome [18]: inactive
outcome [19]: inactive
outcome [20]: inactive
